Assay results as given in PubChem BioAssay AID1851 (National Center for Advancing Translational Sciences (NCATS), 2009).
“And” between values parts separate entries of the source, which are not always exact repeats. Equal values may be shown once. Hit rate of the full screen: of about 16,000 compounds, about 5,700 (36%) were called active. Another 24% or so got no clear call; they are omitted. Some of the results follow. Values without a mark were called inactive. Calls follow the shape of the dose curve; as a rule, active = well fitted curve in the direction sought with a large enough effect; inconclusive = small, poorly fitted or top-dose-only effect, or effect the other way; inactive = no such curve, though single readings can be large or run the other way.

target: Cytochrome P450 1A2 (Homo sapiens) (UniProt P05177); assay: Cytochrome panel assay with activity outcomes; details: recombinant CYP, pro-luciferin dealkylation, luminescence, p450-cyp1a2; series mostly up to 57.1 µM; activity, negative = inhibition: at the top concentration
Sequence (P05177 whole entry, looked up): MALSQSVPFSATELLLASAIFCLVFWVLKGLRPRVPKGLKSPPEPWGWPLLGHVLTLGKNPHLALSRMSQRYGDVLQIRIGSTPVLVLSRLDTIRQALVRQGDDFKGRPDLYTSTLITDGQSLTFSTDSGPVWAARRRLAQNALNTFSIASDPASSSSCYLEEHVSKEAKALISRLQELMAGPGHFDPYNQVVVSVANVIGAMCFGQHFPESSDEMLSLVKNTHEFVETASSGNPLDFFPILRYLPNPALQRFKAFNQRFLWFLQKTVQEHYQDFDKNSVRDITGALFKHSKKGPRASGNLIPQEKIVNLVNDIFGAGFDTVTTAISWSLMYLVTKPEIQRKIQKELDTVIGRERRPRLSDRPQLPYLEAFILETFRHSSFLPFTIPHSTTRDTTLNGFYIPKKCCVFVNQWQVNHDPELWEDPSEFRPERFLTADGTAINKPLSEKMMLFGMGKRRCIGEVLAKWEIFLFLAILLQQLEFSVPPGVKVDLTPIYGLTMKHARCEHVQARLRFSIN
% is scaled to controls: 0 for no effect and ±100 for the full control effect.

SMILES	activity, negative = inhibition	AC50
CCOCCCNC(=O)C1CCN(S(=O)(=O)N2CC(C)CC(C)C2)CC1 (stereo not drawn)	-3.01%	–
COc1cccc(-c2csc(N3CCN(C(=S)Nc4ccccc4)CC3)n2)c1	–	3.16 µM (active)
N[C@@H](Cc1ccccc1)C(=O)O	-14% [at 11.4 µM]	–
O=C(c1cccc(F)c1)N1CCC2(CCN(Cc3ccccc3)CC2)CC1	-8.19%	–
COc1ccc(-n2c(=O)c(C)nc3cnc(N4CCNCC4)nc32)cc1	–	15.8 µM (active)
CCCSc1nnc(CSc2nc3nc(C)cc(C)n3n2)o1	0.494%	–
CC(C)[C@@H](OCc1ccccc1)[C@H](C)/C=N\OC[C@@H](O)[C@@H]1O[C@@H]2OC(C)(C)O[C@@H]2[C@H]1O	-0.825% [at 11.4 µM]	–
C/C(CCC(=O)OC[C@@H]1O[C@H](C#Cc2ccccc2)C=C[C@@H]1Oc1ccc(C)cc1)=N/O[C@@H](C)c1cn([C@H](CO)Cc2ccccc2)nn1	-3.36% [at 11.4 µM] and -0.528% [at 11.4 µM]	–
CC(C)CN1CCC2(CC1)CCN(C(=O)c1cnccn1)CC2	-7.79%	–
C=CCn1c(=O)c2c(nc(-c3ccc(S(=O)(=O)O)cc3)n2C)n(C)c1=O	-15%	–
Cc1[nH]n(-c2ccc(S(=O)(=O)O)cc2)c(=O)c1N=Nc1ccccc1	-10.5% [at 11.4 µM]	–
CC(=O)N1CCC(=O)N(C(C)C)c2ccccc21	-11.8%	–
CSc1nsc(SC)c1NC(=O)OCc1ccccc1	–	10 µM (active)
CCn1c(C)c(/C=N/Nc2nc3ccccc3s2)c2ccccc21	–	2.51 µM (active)
CC1Cc2ccccc2N1C(=O)C1CCCCN1S(=O)(=O)c1ccccc1 (stereo not drawn)	-7.61%	–
Clc1ccc2c(c1)N(CCCN1CCCC13CCCCC3)c1ccccc1S2	-6.18% [at 2.29 µM]	–
O=C1c2cccc3cccc(c23)C(=O)N1CC1CCN(CC(O)COc2ccc3ccccc3c2)CC1 (stereo not drawn)	–	0.562 µM (active)
COC(=O)C1(Cc2ccccc2)C2c3cc(C(=O)N4CCCC4)n(Cc4ccc(OC(F)(F)F)cc4)c3CC2CN1C(=O)c1ccccc1 (stereo not drawn)	-14.3%	–
COc1ccc(S(=O)(=O)N2CCCN(CC(=O)Nc3ccc(OC)c(Cl)c3)CC2)cc1	–	1.41 µM (active)
N#C/C(=C\c1c[nH]c2ccccc12)C(=O)c1ccc(O)c(O)c1	–	1.26 µM (active)
Cc1noc(C)c1-c1ccc2ncnc(NCc3cccs3)c2c1	–	0.398 µM (active)
Cc1ccc(CCN2CC(C(=O)NCCCN(C)Cc3ccccc3)CC2=O)cc1 (stereo not drawn)	-2.15%	–
Cc1ccccc1-c1nc(-c2ccc(NC(=O)c3cccs3)cc2)no1	–	14.1 µM (active)
CCn1c(SCC(=O)NC(=O)NCc2ccco2)nnc1-c1cccs1	-19.9%	–

SMILES	activity, negative = inhibition	AC50
Nc1ccc(N2C(=O)c3ccccc3C2=O)c(Cl)c1	-17.8%	–
COc1ccc(-n2ccnc2SCC(=O)Nc2ccccc2)cc1	–	12.6 µM (active)
CCCS(=O)(=O)N1CCCC(C(=O)NCC2CCCO2)C1 (stereo not drawn)	-17.1%	–
CCOC(=O)c1cnc2c(cnn2CC)c1NN=C(C)C	–	501 nM (active) and 126 nM (active)
O=C(Cn1cccc1)NC1CCCCCC1	-20.3%	–
CNc1nc(-c2ccc(N(C)C)cc2)nc2ccccc12	–	0.2 µM (active)
Cc1cc(NC(=O)c2cccc(F)c2)no1	–	17.8 µM (active)
Cc1ccc(NCC(=O)N/N=C/c2ccc(OC(=O)c3ccco3)cc2)cc1	–	7.08 µM (active)
NC(=O)c1ccc([N+](=O)[O-])cc1SCc1ccccc1	–	8.91 µM (active)
COc1ccc(NC(=O)C(c2ccc(OC)cc2)N(C)C(=O)CNC(C)=O)cc1 (stereo not drawn)	-5.37%	–
COC(=O)C(CCSC)NC(=O)c1cccc([N+](=O)[O-])c1 (stereo not drawn)	-27.1%	–
COc1ccc(CC(=O)N2CCN(c3ccc(C4=NNC(=O)CC4C)cc3)CC2)cc1 (stereo not drawn)	3.77%	–
COc1ccc(C2C(C(=O)N3CCN(C)CC3)c3ccccc3C(=O)N2C2CCCCC2)cc1 (stereo not drawn)	-4.37%	–
COc1ccc2c3c([nH]c2c1)[C@@H]1C[C@@H]2[C@@H](C[C@H](O)[C@H](OC)[C@H]2C(=O)O)CN1CC3	-3.07% [at 25.6 µM]	–
CC(C)CNC(=S)N1CCN(C)CC1	-8.21%	–
Cc1cc(C)c(S(C)(=O)=O)c(Oc2ccc(F)cc2)n1	–	10 µM (active)
COc1ccc(C(C(=O)NC2CCCCC2)N2CCC3(CC2)OCCO3)cc1 (stereo not drawn)	-25.1%	–
COc1cc(C(=O)NCCC(=O)NCc2ccc3c(c2)OCO3)cc(OC)c1OC	–	20 µM (active)
Cc1cc(-c2cccc([N+](=O)[O-])c2)nc2ccc3ccccc3c12	–	0.631 µM (active)
Fc1cccc(F)c1C(Nc1nncs1)Nc1nncs1	12.3% [at 2.29 µM]	–
Cc1cc(C)c(/C=C2/C(=O)Nc3ccccc32)[nH]1	–	0.794 µM (active)
N#Cc1cccc(-c2cncnc2NCc2ccccc2)c1	–	5.01 µM (active)
CNc1ncnc2ccc(-c3ccccc3C#N)cc12	–	1 µM (active)
Cc1cc(O)c(C(C)C)cc1N=Cc1ccccc1O	–	1.58 µM (active)

SMILES	activity, negative = inhibition	AC50
COC(=O)C(NS(=O)(=O)c1ccc(NC(C)=O)cc1)C(C)C (stereo not drawn)	-19.1%	–
O=C(Nc1cccn2ncnc12)c1ccc(Cl)cc1Cl	-14.8%	–
COc1ccc(CNc2nc(-c3ccccc3CN(C)C)nc3ccccc23)c(OC)c1	–	10 µM (active)
COc1ccccc1-c1c(C)oc2c(CN3CCN(CCO)CC3)c(O)ccc2c1=O	-1.03%	–
COCC(=O)N1CCC2(CCCN(C(=O)Nc3ccccc3)C2)CC1	-9.85%	–
COCC(=O)N1CCC2(CC1)CN(C(=O)Nc1ccccc1)C2	–	12.6 µM (active)
c1cnc(N2CCN(Cc3ccc4c(c3)OCO4)CC2)nc1	–	6.31 µM (active) and 3.16 µM (active) and 2 µM (active)
O=C(CCN1C(=O)/C(=C/c2cccc(Br)c2)SC1=S)NNC(=O)c1cccnc1	-14.4%	–
CC1=C(CC(=O)O)c2cc(F)ccc2/C1=C\c1ccc(S(C)(=O)=O)cc1	–	12.6 µM (active)
c1ccc2nc(-c3ccncc3)ccc2c1	–	1 µM (active)
O=S(=O)(c1ccccc1)N1CCC2(CCCN(Cc3nccs3)C2)CC1	13.2%	–
C=CCSc1nc(C)cc(/C=C\c2ccccc2)c1C#N	–	2.51 µM (active)
COc1ccc2nc3c(c([Si](C)(C)C(C)(C)C)c2c1)Cn1c-3cccc1=O	–	0.794 µM (active)
CS(=O)(=O)Nc1ccc(S(=O)(=O)N2CCOCC2)cc1	20%	–
CCn1c(SCc2ccc(C(=O)Nc3nccs3)cc2)nnc1-c1ccc(NC(C)=O)cc1	–	12.6 µM (active)
Cc1ccc(Oc2nn[nH]n2)cc1	-8.17%	–
COc1ccccc1NC(=O)N1CCC(c2nnc(SCC(N)=O)n2C)CC1	2.54%	–
CC(C)(C)c1ccc(OCC(=O)O)c(Cl)c1	-16.2% [at 11.4 µM]	–
O=C(OCc1ccc(Cl)cc1Cl)c1cccnc1Cl	–	1 µM (active)
COc1ccc(NC(=O)N2CC3(CCN(C(=O)c4ccco4)CC3)C2)cc1	-9.08%	–
CCN1CCN(C(=S)c2ccc(Br)cc2)CC1	–	15.8 µM (active)
CCN(CC)S(=O)(=O)c1ccc(C(=O)NC2=C(C(=O)OC)SCC2)cc1	–	12.6 µM (active)
COC(=O)c1cc(OC)c(OC)cc1NC(=O)CSc1ccc(C)cc1	–	1.78 µM (active)
N#CCCn1c(=O)cnc2cnc(OCc3ccccc3)nc21	–	12.6 µM (active)

SMILES	activity, negative = inhibition	AC50
COc1ccccc1CNc1ncncc1-c1cccc(C#N)c1	–	10 µM (active)
CC(=O)N1N=C(c2cccc([N+](=O)[O-])c2)OC1c1ccc(Cl)cc1Cl (stereo not drawn)	–	2.51 µM (active)
NCCNS(=O)(=O)c1ccc(N)cc1	-3.44% [at 11.4 µM]	–
CC(C)c1ccc(/C=C2\C=C(c3ccc4ccccc4c3)OC2=O)cc1	-24.7% [at 2.29 µM]	–
COc1ccc(/C=C(/NC(C)=O)C(=O)O)cc1	-26.8%	–
COC(=O)[C@@H](NC(=O)Nc1ccc(C(C)=O)cc1)C(C)C	-4.26%	–
CCCCNc1nc(SC)nc2nc[nH]c12	–	0.316 µM (active)
N#C/C(=C\c1cc(Cl)cc(Cl)c1O)C(=O)NC1CCCCC1	–	5.01 µM (active)
CC(C)CNS(=O)(=O)c1cc(C(=O)N2CC(C)OC(C)C2)c(Cl)cc1Cl (stereo not drawn)	2.27%	–
Cc1cnc(C(=O)OCC(=O)NC(C)C)cn1	-22.1%	–
CC1(C)NC(=O)N(c2ccc([N+](=O)[O-])c(C(F)(F)F)c2)C1=O	–	3.16 µM (active) and 2.51 µM (active)
CN(Cc1cc(C(C)(C)C)cc(Br)c1O)Cc1cc(C(C)(C)C)cc(Br)c1O	–	3.16 µM (active)
Cc1ccc(NC(=S)/C(=C(\[O-])c2ccc(C)c([N+](=O)[O-])c2)[n+]2ccccc2)cc1C	–	14.1 µM (active)
CC1CN(C(=O)c2cc3c(s2)CCC3)CC(C)O1 (stereo not drawn)	–	12.6 µM (active)
O=C(CN(c1ccccc1)S(=O)(=O)c1ccccc1[N+](=O)[O-])NN=C1CCCCCCC1	-0.283%	–
CC(=O)N1CCC[C@@]2(CCN(c3ccncc3)C2)C1	1.12%	–
CC(C)CC1CC(=O)OC1(C)C(=O)CSc1nc2ccccc2s1 (stereo not drawn)	–	7.08 µM (active)
O=C(c1cc(C(F)(F)F)cc(C(F)(F)F)c1)N1CCC2(CCN(Cc3nccs3)CC2)CC1	-7.63%	–
Cc1ccc(C)c(/C(=N\N=C(N)N)C2CC2)c1	1.09% [at 2.29 µM]	–
CCSc1nnc(NC(=O)Cc2ccccc2OC)s1	-9.79%	–
C=CCSc1ncccc1C(=O)NCc1ccc(C)cc1	–	0.794 µM (active)
